Assay results: PubChem BioAssay AID540276 (National Center for Advancing Translational Sciences (NCATS), 2011)
Out of some 300,000 compounds screened, about 5,400 (1.8%) were called active. Where a call stands in place of a potency, no number is given. Not shown: some 28% with an inconclusive outcome. This is one part of a sample in which actives are shown more often than they occur. The call rests on the fitted dose curve; tested in HEK293 cells.

Test: qHTS for inhibitors of binding or entry into cells for Marburg Virus
Settings: Marburg virus pseudotyped entry inhibition, cell reporter; series mostly up to 37.8 µM
Potency means the concentration at half of the fitted maximal effect.

| SMILES | Potency |
| --- | --- |
| CC(OC(=O)c1ccc(-n2cnnn2)cc1)C(=O)NCc1ccccc1 (configuration not stated) | inactive |
| CC(C)CC1(C)NC(=O)N(CC(=O)Nc2ccc3c(c2)OCCO3)C1=O (configuration not stated) | inactive |
| Cc1ccc(-c2noc(CCC(N)=O)n2)cc1 | inactive |
| C=CCNc1ncnc2ccc(Br)cc12 | inactive |
| COc1cccc(/C=N\NC(=O)C2=NNC(=O)C2C)c1O (configuration not stated) | inactive |
| CC(=O)c1c(O)c(C)c(O)c(Cc2c(O)c3c(c(C(=O)/C=C\c4ccccc4)c2O)OC(C)(C)C=C3)c1O | 3.16 µM (active) |
| O=C1CN(C(=O)COc2c(Cl)cccc2Cl)c2ccccc2N1 | inactive |
| CC1CN(C(=O)c2cc(COc3c(F)cccc3F)on2)CCN1C (configuration not stated) | inactive |
| Cc1ccc(CN2CCNC(=O)C2CC(=O)NCc2csc(C(C)C)n2)cc1 (configuration not stated) | inactive |
| c1ccc(CCc2ccccn2)cc1 | inactive |
| Cc1c(Cl)cccc1NC(=S)NCC(O)c1ccccc1 (configuration not stated) | inactive |
| Cc1c(NC(=O)CN(C)CC(=O)Nc2ccc(F)c(F)c2F)c(=O)n(-c2ccccc2)n1C | inactive |
| CCC(=O)Oc1cccc(C(=O)Nc2ccc(-c3nnc(-c4ccco4)o3)cc2)c1 | inactive |
| COc1ccc(NC(=O)NC(C)c2c(-n3cccc3)sc(C)c2C)cc1OC (configuration not stated) | inactive |
| Cc1ccc(OCC(=O)N/N=C\c2ccco2)c(C)c1 | inactive |
| N[C@@H](Cc1ccccc1)C(=O)N1CCC(C(=O)NCC(=O)Nc2ccc(F)cc2)CC1 | inactive |
| COCCn1cnc2c1c(=O)n(Cc1ccc(Br)cc1)c(=O)n2Cc1ccccc1 | inactive |
| Cc1csc(SCC(=O)Nc2sccc2C#N)n1 | 4.47 µM (active) |
| Oc1ccc(-n2nnnc2SCc2c(F)cccc2Cl)cc1 | inactive |
| c1ccc(-c2nnc(N3CCOCC3)c3ccccc23)cc1 | inactive |
| N=c1n(CCc2ccccc2)c2ccccc2n1Cc1ccccc1F | 5.17 µM (active) |
| CCOc1cc(C=NNC(=O)CCCC(=O)NN=Cc2ccc(O)c(OCC)c2)ccc1O | inactive |
| CCOC(=O)N(Cc1ccccc1)C1CC1 | inactive |
| O=C(CSc1ncnc2c1nnn2Cc1ccc(F)cc1)NC1CCCC1 | inactive |
| CCN(CC)CCOc1ccc2c(c1)C(=NNC(=O)c1ccccn1)c1cc(OCCN(CC)CC)ccc1-2 | 10.3 µM (active) |
| O=C(Nc1cnn(Cc2ccc(Cl)cc2)c1)C1CCCC1 | inactive |
| O=C(COc1ccc(S(=O)(=O)N2CCOCC2)cc1Cl)N1CCOCC1 | inactive |
